GLP1R inv ag – acts as inverse agonist at human GLP-1 receptor | P43220 | HEK293 GLP-1R CRE-luciferase, luminescence, 24 h; GLP-1R form is constitutively active | Potency, µM (highest dose often 38.3 µM), for the others: top-dose activity change, negative = inhibition, hits mostly inhibitors | 410,000 compounds, 1.6% hits | AID 624417; further: on the % scale 0 is the no-effect control and ±100 the full control effect; nearly all actives have a fitted effect of over 55% in size
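Constitutively active GLP-1R drives a cAMP-responsive luciferase in stably transfected HEK293 cells; test compounds are added after overnight (12 h) attachment and left 24 hr, and signal loss in luminescence marks inhibition.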
RGS4 inh – blocks human RGS4-accelerated GTP hydrolysis; P49798; Transcreener GDP fluorescence polarization, RGS4-accelerated GTP hydrolysis; Potency, µM (top dose mostly 114 µM), for inactives: at the top dose activity change, negative = inhibition, hits mostly inhibitors; 390,000 compounds, 0.039% hits; further: on the % scale 0 is the no-effect control and ±100 the full control effect; nearly all actives have a fitted effect of over 75% in size
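MLSMR compounds (23 nl, pin-transferred) preincubated 10 min at room temperature with a 500nM (2x) first reagent, then RGS4 at 900nM (2x) plus Transcreener GDP mix added; fluorescence polarization (620/688 nm) read before and after 90 min at 30 °C.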
HEK293 tox – cytotoxicity counter-screen for GLP-1 receptor inverse agonists | HEK293 cAMP-luciferase reporter cells, luminescence, 24 h | Potency, µM (series often up to 38.3 µM), for inactives: at the highest dose activity change, negative = inhibition, usual class: inhibitors | 410,000 compounds, 0.13% hits;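 further: loss of luciferase light is scored as toxicity; on the % scale 0 is the no-effect control and ±100 the full control effect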
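Quantitative HTS format, 1536 wells, 200 cells/uL seeded. Compounds: 23 nL, 24 h, 37 °C. Detection: luciferase reagent, luminescence at 12 min RT; decreased signal taken as cytotoxic.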
PTHR1 agonist – PTHR1 (human) receptor agonism; HEK293 GP2 PTHR1 cells, GloSensor cAMP luminescence, 1 h; Potency, µM (series often up to 115 µM), for inactives: top-dose activation, hits mostly activators; 410,000 compounds, 0.075% hits; further: nearly all actives have a fitted effect of over 55% in size
Target sequence (Q03431 whole entry, looked up): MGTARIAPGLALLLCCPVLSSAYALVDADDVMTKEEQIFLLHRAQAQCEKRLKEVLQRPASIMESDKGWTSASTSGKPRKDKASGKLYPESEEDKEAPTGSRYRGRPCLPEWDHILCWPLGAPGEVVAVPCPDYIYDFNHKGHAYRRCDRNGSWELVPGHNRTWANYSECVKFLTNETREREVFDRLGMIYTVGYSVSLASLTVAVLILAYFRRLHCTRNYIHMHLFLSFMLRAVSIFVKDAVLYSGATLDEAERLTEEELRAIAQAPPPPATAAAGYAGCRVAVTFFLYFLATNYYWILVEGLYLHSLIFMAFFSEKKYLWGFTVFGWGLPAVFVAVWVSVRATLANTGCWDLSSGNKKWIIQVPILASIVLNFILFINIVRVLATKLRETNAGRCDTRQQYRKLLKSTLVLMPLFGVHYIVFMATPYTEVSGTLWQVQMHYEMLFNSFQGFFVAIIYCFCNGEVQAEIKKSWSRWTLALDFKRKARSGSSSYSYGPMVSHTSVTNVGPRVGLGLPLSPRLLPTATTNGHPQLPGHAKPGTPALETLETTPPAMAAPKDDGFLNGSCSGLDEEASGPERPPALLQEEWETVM
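HEK-293-derived GP2 cells expressing PTHR1 and a GloSensor cAMP reporter, 3,000/well, plated overnight, given luciferin plus IBMX (each 0.5 mM as added) for 1 h at 37 °C, then compound for 1 h at 37 °C. Luminescence was read after 15 min at room temperature.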
GLP1R ag – GLP-1 receptor (human) agonism; P43220; HEK293 GLP-1R CRE-luciferase, luminescence, 4-6 h; cells express a hypersensitive GLP-1R form; Potency, µM (titrated, usually from 45.6 µM), inactives show top-dose activation, actives largely listed as activators; 380,000 compounds, 0.007% hits; AID 624172; further: % of control where 0% means no effect
The depositor's hits bear a star; [ ] = dose if it differs, or a comment. Rows were chosen to be rich in hits. Some 1.7% of all compounds tested hit in one or more screens of this group. The call rests on the fitted dose curve; in most records, active means well fitted curve in the direction sought with a large enough effect; inconclusive means small, poorly fitted or top-dose-only effect, or another doubt; inactive means no such curve, though single readings can be large; an effect the other way counts as inactive or inconclusive. Potency means the concentration at half of the fitted maximal effect.

Results for C/C(=N/Nc1ccc([N+](=O)[O-])cc1)c1c[nH]c2ccccc12 ?
GLP1R inv ag: 2.51µM*; RGS4 inh: -28.0%; HEK293 tox: -11.7%; PTHR1 agonist: -29.4%; GLP1R ag: 5.8%

Results for Cc1ccc(CSCc2ccc(C(=O)NCCc3ccc(Cl)cc3)o2)cc1 ?
GLP1R inv ag: inconclusive; RGS4 inh: 2.3%; HEK293 tox: -10.8%; PTHR1 agonist: inactive

Results for Cc1cc(C)c(C)c(S(=O)(=O)N2CCC(C(=O)N3CCN(c4ccc(F)cc4)CC3)CC2)c1C ?
GLP1R inv ag: 5.01µM*; RGS4 inh: -9.0%; HEK293 tox: 0.1%; PTHR1 agonist: -3.3%; GLP1R ag: 8.9%

Results for COc1ccc(NC(=S)NC(NC(=O)c2cccc(C)c2)C(Cl)(Cl)Cl)c([N+](=O)[O-])c1 (stereo not given) ?
GLP1R inv ag: 8.91µM*; RGS4 inh: -3.2%[11.4 µM]; HEK293 tox: inconclusive; PTHR1 agonist: -14.8%[57.5 µM]; GLP1R ag: -7.7%

What do the screens show for `O=C(O)CSc1nnc(COc2ccccc2)n1-c1ccccc1`?
GLP1R inv ag: 7.4%; RGS4 inh: -12.2%; HEK293 tox: -20.9%; PTHR1 agonist: inactive; GLP1R ag: -4.1%

How did Cc1c(C(=O)NCCc2ccccc2)oc2ccccc12 do in these assays?
GLP1R inv ag: inconclusive; RGS4 inh: -6.6%; HEK293 tox: -1.0%; PTHR1 agonist: -28.1%; GLP1R ag: 11.9%

Results for COc1cc(/C=C2/C(=O)NN(c3ccccc3)C2=O)cc(Br)c1O ?
GLP1R inv ag: inconclusive; RGS4 inh: -7.3%; HEK293 tox: -30.7%; PTHR1 agonist: -41.9%; GLP1R ag: -1.8%

Results for CC(C)(C)OC(=O)N1CCC[C@H]1c1nnc(SCc2ccccc2Cl)o1 ?
GLP1R inv ag: inconclusive; RGS4 inh: -1.8%; HEK293 tox: -12.8%; PTHR1 agonist: -33.2%[57.5 µM]; GLP1R ag: 2.5%

What do the screens show for `CCCCC(CC)C(=O)Oc1ccc(O)c(C(C)(C)C)c1` (stereo not given)?
GLP1R inv ag: 5.62µM*; RGS4 inh: 21.9%; HEK293 tox: inconclusive; PTHR1 agonist: -5.2%; GLP1R ag: 16.7%

How did CN(C)CCCNC(=O)/C=C/c1ccc2c(c1)OCO2 do in these assays?
GLP1R inv ag: 2.1%; RGS4 inh: 10.9%; HEK293 tox: 1.5%[1.53 µM]; PTHR1 agonist: inactive; GLP1R ag: -6.2%

How did Cc1cccc(N(CC(=O)NC2CCCC2)C(=O)c2csnn2)c1C do in these assays?
GLP1R inv ag: 7.9%; RGS4 inh: 8.3%; HEK293 tox: -4.1%; PTHR1 agonist: -8.1%; GLP1R ag: 8.2%

How did COc1ccc(C=O)cc1CN1CCCN(Cc2ccc(Cl)cc2)S1(=O)=O do in these assays?
GLP1R inv ag: 7.08µM*; RGS4 inh: -12.8%; HEK293 tox: 1.3%; PTHR1 agonist: -0.1%; GLP1R ag: 18.3%

Results for COc1ccc(NC(=O)C(c2ccc(Cl)cc2)C(C)C)cn1 (stereo not given) ?
GLP1R inv ag: 7.94µM*; RGS4 inh: -15.0%; HEK293 tox: 15.5%; PTHR1 agonist: -28.1%; GLP1R ag: 0.3%

What do the screens show for `C=CCNCC(=O)N1N=C(c2ccc3ccccc3c2)CC1c1ccc(OC)cc1` (stereo not given)?
GLP1R inv ag: 12.6µM*; RGS4 inh: 10.8%; HEK293 tox: inconclusive; PTHR1 agonist: -24.9%; GLP1R ag: 20.7%

How did CC(C)NCC(O)Cn1c2c(c3ccccc31)CCc1c-2cnn1-c1ccccc1 (stereo not given) do in these assays?
GLP1R inv ag: 10µM*; RGS4 inh: inconclusive; HEK293 tox: inconclusive; PTHR1 agonist: -11.1%; GLP1R ag: -36.4%

How did CC(Oc1ccc(Cl)cc1Cl)C(=O)NC(=S)N1CCc2ccccc21 (stereo not given) do in these assays?
GLP1R inv ag: 10µM*; RGS4 inh: -10.6%; HEK293 tox: inconclusive; PTHR1 agonist: -1.1%; GLP1R ag: -12.4%

Results for CC(=Nc1ccc(C)cc1)c1sc2ccccc2c1O ?
GLP1R inv ag: 12.6µM*; RGS4 inh: 17.4%; HEK293 tox: 136.7%; PTHR1 agonist: 10.9%; GLP1R ag: -7.2%

How did CCOc1ccc(Nc2nc(NCC3CCCO3)c3ccccc3n2)cc1 (stereo not given) do in these assays?
GLP1R inv ag: 3.55µM*; RGS4 inh: 1.3%; HEK293 tox: inconclusive; PTHR1 agonist: -28.6%; GLP1R ag: 2.5%

What do the screens show for `CCOc1ccc(C2CC(=O)Nc3nc(SCc4ccccc4C)[nH]c(=O)c32)cc1OC` (stereo not given)?
GLP1R inv ag: -5.1%; RGS4 inh: 1.4%; HEK293 tox: -10.8%; PTHR1 agonist: -36.9%

What do the screens show for `CC1CC(C)CN(C(=O)C(C)N2CCN(S(=O)(=O)c3ccc(C(F)(F)F)cc3)CC2)C1` (stereo not given)?
GLP1R inv ag: 10µM*; RGS4 inh: 19.0%; HEK293 tox: -5.0%; PTHR1 agonist: -29.7%; GLP1R ag: 3.6%

What do the screens show for `C[C@H]1C[C@@H]2[C@@H]([C@@H](O)C[C@@]3(C)[C@H]2CC[C@]3(O)C(=O)CO)[C@@]2(C)C=CC(=O)C=C12`?
GLP1R ag: -3.3%[19.8 µM]

Results for Cc1occc1C(=O)Nc1nnc(C(F)(F)F)s1 ?
GLP1R inv ag: -2.4%; RGS4 inh: 21.8%; HEK293 tox: 3.7%; PTHR1 agonist: 22.1%[57.5 µM]; GLP1R ag: 3.4%

Results for CC[C@@]12C(=O)N(c3cccc(Br)c3)C(=O)N1[C@H](c1cccc(C)c1)[C@@H]1C(=O)N(Cc3ccccc3)C(=O)[C@@H]12 ?
GLP1R inv ag: inconclusive; RGS4 inh: 4.9%; HEK293 tox: 6.8%; PTHR1 agonist: inactive; GLP1R ag: -0.1%

How did CCN1CCN(C(=O)N[C@H](C(=O)N[C@@H]2C(=O)N3[C@@H](C(=O)O)C(C)(C)S[C@@H]23)c2ccccc2)C(=O)C1=O do in these assays?
GLP1R ag: -5.3%

What do the screens show for `O=C(CCCSc1nnnn1-c1cccc2ccccc12)c1ccc(F)cc1`?
GLP1R inv ag: 10µM*; RGS4 inh: 1.5%; HEK293 tox: -5.2%; PTHR1 agonist: -17.3%; GLP1R ag: 9.9%

Results for Cc1nc2sccn2c(=O)c1S(=O)(=O)NCC1CCN(Cc2ccc(Cl)cc2)CC1 ?
GLP1R inv ag: 10µM*; HEK293 tox: -2.4%; PTHR1 agonist: -7.8%; GLP1R ag: 13.1%

What do the screens show for `Cc1ccccc1OCC(O)COc1ccccc1C`?
GLP1R inv ag: inconclusive; RGS4 inh: -2.4%; HEK293 tox: -14.1%; PTHR1 agonist: -10.5%; GLP1R ag: 18.5%

How did COc1ccc(CCNC(=O)c2cccc(S(=O)(=O)N3CCCCC3)c2)cc1 do in these assays?
GLP1R inv ag: inconclusive; RGS4 inh: -2.8%; HEK293 tox: -15.8%; PTHR1 agonist: -28.5%; GLP1R ag: 2.5%

How did Cc1cc(C)c(-n2nnnc2SCC(=O)c2cccs2)c(C)c1 do in these assays?
GLP1R inv ag: 12.6µM*; RGS4 inh: -44.1%; HEK293 tox: 0.7%; PTHR1 agonist: inactive; GLP1R ag: 9.7%

Screens deposited in PubChem BioAssay by National Center for Advancing Translational Sciences (NCATS).
